Laboratory results from PubChem BioAssay (Tox21).
Results filed as inconclusive are left out. A call without a number means that no potency is given here. Unmarked numbers belong to inactive results. Calls of active or inactive are those of the source. Unless noted, calls come from the whole dose curve; as a rule, active = well fitted curve in the direction sought with a large enough effect in the repeat runs; inconclusive = weak or mixed curves; inactive = no such curve, though single readings can be large; an effect the other way counts as inactive or inconclusive.

Assays:
[1] = qHTS assay to identify small molecule antagonists of the estrogen related receptor (ERR) signaling pathway from Tox21 library - cell viability counter screen (AID 1224834); note: nearly all actives have a fitted effect of over 30% in size; note: potency is the fitted concentration of half-maximal effect
Summary of the method: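 CellTiter-Fluor fluorescence, read after 30 min at 37 C, measures viability of ERR cells. Cells plated at 2,000/well and incubated 6 h before pin-tool compound addition, then exposed 17.5 hours at 37 C.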

[2] = target: Luciferin 4-monooxygenase (Photinus pyralis) (UniProt P08659); assay: qHTS assay to identify small molecule inhibitors of firefly luciferase (AID 1224835); note: nearly all actives have a fitted effect of over 25% in size; note: potency is the fitted concentration of half-maximal effect
Summary of the method: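 Quantitative HTS format; KM concentrations of both substrates. Purified P. pyralis FLuc activity quantified from luminescence images.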

[3] = qHTS assay to identify small molecule agonists of the constitutive androstane receptor (CAR) signaling pathway - cell viability counter screen (AID 1224836); note: nearly all actives have a fitted effect of over 45% in size; note: potency is the fitted concentration of half-maximal effect
Summary of the method: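 23 h treatment, 37 C, 5% CO2. Cell line: HepG2 stably expressing hCAR with a CYP2B6-2.2kb construct. Co-treatment: PK11195, 0.75 uM final. Read-out: CellTiter-Fluor fluorescence intensity.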

[4] = qHTS assay to identify small molecule antagonists of the constitutive androstane receptor (CAR) signaling pathway - cell viability counter screen (AID 1224837); note: nearly all actives have a fitted effect of over 45% in size; note: potency is the fitted concentration of half-maximal effect
Summary of the method: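 Cytotoxicity counter-screen: CellTiter-Fluor fluorescence after 23 h compound exposure (15-point qHTS) in double-stable HepG2-CYP2B6-hCAR cells, with 50 nM CITCO added.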

[5] = target: Nuclear receptor subfamily 1 group I member 3 (Homo sapiens) (UniProt Q14994); assay: qHTS assay to identify small molecule antagonists of the constitutive androstane receptor (CAR) signaling pathway (AID 1224838);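 note: HepG2 cells stably expressing hCAR with CYP2B6 luciferase reporter stimulated by CITCO; nearly all actives have a fitted effect of over 40% in size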; note: potency is the fitted concentration of half-maximal effect
Summary of the method: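 Antagonism measured as luciferase signal (ONE-Glo, 30 min, room temperature) in CAR-stimulated cells: HepG2-CYP2B6-hCAR double-stable line exposed 24 hr at 37 C to compound in a 15-point series plus 50 nM CITCO.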

[6] = target: Nuclear receptor subfamily 1 group I member 3 (Homo sapiens) (UniProt Q14994); assay: qHTS assay to identify small molecule agonists of the constitutive androstane receptor (CAR) signaling pathway (AID 1224839); note: nearly all actives have a fitted effect of over 15% in size; note: potency is the fitted concentration of half-maximal effect;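 for activation: HepG2 cells stably carrying human CAR and a CYP2B6 luciferase reporter; series mostly up to about 92 µM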
Summary of the method: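 Compounds tested at 15 concentrations on HepG2 cells stably harbouring hCAR and CYP2B6-2.2kb reporter constructs, co-treated with PK11195 (0.75 uM final), 24 h at 37 C; luminescent reporter signal quantified.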

[7] = qHTS assay to identify small molecule agonists of the estrogen related receptor signaling pathway with the pleiotropic PPARgamma coactivator (PGC) from Tox21 10K library (AID 1224842); note: nearly all actives have a fitted effect of over 15% in size
Summary of the method: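 PGC/ERR reporter cells (NTP line) were seeded 2,000 per well, rested 6 h at 37 C/5% CO2, then pin-dosed with compounds in DMSO for 18 h at 37 C; luciferase read by One-Glo luminescence after 30 min at room temperature.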

[8] = qHTS assay to identify small molecule antagonists of the estrogen related receptor signaling pathway with the pleiotropic PPARgamma coactivator (PGC) from Tox21 10K library - cell viability counter screen (AID 1224840; active = well fitted cell-killing curve with a large enough effect in the repeat runs, not every such curve was filed as active; note: nearly all actives have a fitted effect of over 40% in size; note: potency is the fitted concentration of half-maximal effect)
Summary of the method: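 Counter-screen for cytotoxicity: after 17.5 h compound exposure at 37 C, CellTiter-Fluor reagent added to PGC/ERR cells for 30 min and fluorescence read. Cells were seeded at 2,000 per well 6 h before dosing.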

[9] = qHTS assay to identify small molecule antagonists of the estrogen related receptor signaling pathway with the pleiotropic PPARgamma coactivator (PGC) from Tox21 10K library (AID 1224841; call rule not given here; note: actives are mostly falling curves and most rising ones were filed inactive; nearly all actives have a fitted effect of over 50% in size; note: potency is the fitted concentration of half-maximal effect)
Summary of the method: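 Luminescence (One-Glo, 30 min at room temperature) after 18 h compound treatment at 37 C of PGC/ERR reporter cells plated at 2,000 cells/well and settled 6 h beforehand.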

[10] = target: Thyrotropin receptor (Homo sapiens) (UniProt P16473); assay: qHTS assay to identify small molecule agonists of the thyroid stimulating hormone receptor (TSHR) signaling pathway (AID 1224843; calls by dose curve; note: nearly all actives have a fitted effect of over 45% in size)
Summary of the method: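 Using 15 concentrations per compound in triplicate, cAMP production was monitored in TSHR-HEK293 cells after 30 min compound incubation at RT; HTRF reagents followed, with fluorescence intensity recorded after 1 h.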

Chain of Thyrotropin receptor (Homo sapiens) (P16473 whole entry, looked up): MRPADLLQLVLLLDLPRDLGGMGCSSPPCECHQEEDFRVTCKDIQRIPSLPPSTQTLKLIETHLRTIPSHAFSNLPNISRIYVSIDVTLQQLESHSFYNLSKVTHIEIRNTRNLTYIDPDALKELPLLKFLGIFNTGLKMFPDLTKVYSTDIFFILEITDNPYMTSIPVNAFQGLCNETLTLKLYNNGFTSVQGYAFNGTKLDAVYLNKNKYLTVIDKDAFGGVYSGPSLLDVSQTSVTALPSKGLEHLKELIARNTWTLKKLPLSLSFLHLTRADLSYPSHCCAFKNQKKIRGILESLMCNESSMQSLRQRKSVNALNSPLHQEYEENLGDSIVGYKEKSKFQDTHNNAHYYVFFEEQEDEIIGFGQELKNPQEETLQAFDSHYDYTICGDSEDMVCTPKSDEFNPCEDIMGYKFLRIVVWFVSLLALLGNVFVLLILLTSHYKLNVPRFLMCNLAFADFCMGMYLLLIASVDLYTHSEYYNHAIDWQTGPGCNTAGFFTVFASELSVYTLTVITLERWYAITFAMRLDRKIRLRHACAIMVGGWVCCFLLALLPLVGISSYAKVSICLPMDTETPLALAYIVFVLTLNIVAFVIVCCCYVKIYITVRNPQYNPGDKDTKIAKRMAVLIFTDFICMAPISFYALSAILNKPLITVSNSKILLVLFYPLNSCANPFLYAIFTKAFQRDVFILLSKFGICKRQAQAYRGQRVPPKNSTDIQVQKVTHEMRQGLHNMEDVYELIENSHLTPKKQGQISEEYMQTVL
Chain of Luciferin 4-monooxygenase (Photinus pyralis) (P08659 whole entry, looked up): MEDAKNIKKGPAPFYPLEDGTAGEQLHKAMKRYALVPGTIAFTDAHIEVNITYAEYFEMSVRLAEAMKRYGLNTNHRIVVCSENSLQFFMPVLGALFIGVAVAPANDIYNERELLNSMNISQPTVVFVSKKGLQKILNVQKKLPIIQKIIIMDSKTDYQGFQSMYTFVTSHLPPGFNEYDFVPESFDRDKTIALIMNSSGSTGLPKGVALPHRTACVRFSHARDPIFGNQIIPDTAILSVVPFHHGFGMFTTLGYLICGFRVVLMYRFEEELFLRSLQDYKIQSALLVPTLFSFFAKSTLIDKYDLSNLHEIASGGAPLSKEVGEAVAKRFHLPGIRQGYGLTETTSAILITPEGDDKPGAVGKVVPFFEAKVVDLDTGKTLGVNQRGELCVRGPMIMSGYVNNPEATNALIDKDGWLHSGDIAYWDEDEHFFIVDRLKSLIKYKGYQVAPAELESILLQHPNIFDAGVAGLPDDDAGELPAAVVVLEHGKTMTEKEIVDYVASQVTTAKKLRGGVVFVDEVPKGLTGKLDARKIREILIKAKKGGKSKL
Chain of Nuclear receptor subfamily 1 group I member 3 (Homo sapiens) (Q14994 whole entry, looked up): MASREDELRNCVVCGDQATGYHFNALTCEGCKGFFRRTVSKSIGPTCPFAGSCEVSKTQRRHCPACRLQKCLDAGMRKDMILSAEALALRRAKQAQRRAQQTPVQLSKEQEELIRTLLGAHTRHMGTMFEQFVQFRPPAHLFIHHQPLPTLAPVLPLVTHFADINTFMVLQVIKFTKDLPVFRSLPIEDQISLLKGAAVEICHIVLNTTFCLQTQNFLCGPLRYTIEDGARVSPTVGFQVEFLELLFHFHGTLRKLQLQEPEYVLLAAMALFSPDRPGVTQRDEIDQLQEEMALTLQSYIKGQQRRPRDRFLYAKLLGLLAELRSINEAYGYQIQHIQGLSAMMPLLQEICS

SMILES | Potency [1] | Potency [2] | Potency [3] | Potency [4] | Potency [5] | Potency [6] | Potency [7] | Potency [8] | Potency [9] | activation [6] | activation [7] | activation [10] | Potency [10]
Cc1cc2c(cc1C(F)(F)F)N(C(=O)Nc1ccc(Oc3cccnc3C)nc1)CC2 | 15.6 µM (active) | inactive | inactive | inactive | inactive | inactive | inactive | – | – | – | – | – | –
CCCC(C)c1ccccc1O (stereo not drawn) | inactive | inactive | inactive | inactive | inactive | inactive | – | inactive | – | – | – | – | –
CN(C)[C@@H]1C(=O)C(C(N)=O)=C(O)[C@@]2(O)C(=O)C3=C(O)c4c(O)cccc4C[C@H]3C[C@@H]12 | inactive | inactive | inactive | inactive | inactive | inactive | inactive | inactive | 26.6 µM (active) | – | – | – | –
CCN1/C(=C/C=C/c2sc3ccccc3[n+]2CC)Sc2ccccc21 | 5.8 µM (active) | 9.52 µM (active) | 13 µM (active) | 11.6 µM (active) | 14.6 µM (active) | – | – | 6.51 µM (active) | – | -9.24% [at 19 µM] | -14.5% [at 19 µM] | 1.82% [at 19 µM] | –
CC1(C)CCC(C)(C)c2cc(C(=O)Nc3ccc(C(=O)O)cc3)ccc21 | inactive | 79.6 µM (active) | inactive | inactive | inactive | inactive | inactive | inactive | inactive | – | – | – | inactive
Cc1cc(O)c(Cl)c(C)c1Cl | inactive | inactive | inactive | inactive | inactive | inactive | inactive | inactive | inactive | – | – | – | inactive
NNC(=O)c1cccc(C(=O)NN)c1 | inactive | inactive | inactive | inactive | inactive | inactive | – | inactive | – | – | – | – | –
CCC(C)Nc1ccc(NC(C)CC)cc1 (stereo not drawn) | 19.7 µM (active) | 40.7 µM (active) | 19.7 µM (active) | 31.2 µM (active) | 27.8 µM (active) | inactive | inactive | 15.7 µM (active) | 8.8 µM (active) | – | – | – | –
CCC1=C[C@@H]2CN(C1)Cc1c([nH]c3ccccc13)[C@@](C(=O)OC)(c1cc3c(cc1OC)N(C)[C@H]1[C@@](O)(C(=O)OC)[C@H](OC(C)=O)[C@]4(CC)C=CCN5CC[C@]31[C@@H]54)C2 | 0.0188 µM (active) | inactive | 4.22 µM (active) | 2.37 µM (active) | 0.106 µM (active) | inactive | inactive | – | inactive | – | – | – | –
NNc1nc(-c2ccc([N+](=O)[O-])cc2)cs1 | 6.86 µM (active) | 31.7 µM (active) | 54.5 µM (active) | 54.5 µM (active) | inactive | inactive | inactive | – | 48.6 µM (active) | – | – | – | –
CCN(CC)CCCC(C)Nc1c2ccc(Cl)cc2nc2ccc(OC)cc12 (stereo not drawn) | 5.96 µM (active) | inactive | inactive | – | – | – | – | – | – | – | – | – | –
CN(C)C(=O)C1(N2CCCCC2)CCN(CC[C@@]2(c3ccc(Cl)c(Cl)c3)CN(C(=O)c3ccccc3)CCO2)CC1 | 50.9 µM (active) | inactive | 50.9 µM (active) | 50.9 µM (active) | 50.9 µM (active) | inactive | inactive | 28.6 µM (active) | – | – | – | – | –
CCC(N)(CO)CO | inactive | inactive | inactive | inactive | inactive | inactive | inactive | inactive | inactive | – | – | – | –
Cc1cccc(N(C)C(=S)Oc2ccc3c(c2)C2CCC3C2)c1 (stereo not drawn) | inactive | inactive | inactive | inactive | inactive | 21.1 µM (active) | inactive | inactive | inactive | – | – | – | –
N/C(=N\N=C\c1ccc(Cl)cc1)N/N=C/c1ccc(Cl)cc1 | 33.5 µM (active) | 9.77 µM (active) | inactive | inactive | inactive | inactive | inactive | – | – | – | – | – | inactive
CC(C)(C)C(=O)OCOC(=O)[C@@H]1N2C(=O)[C@@H](NC(=O)[C@H](N)c3ccccc3)[C@H]2SC1(C)C | inactive | inactive | inactive | inactive | inactive | inactive | inactive | inactive | – | – | – | – | inactive
Cc1cccc(CN2CCN(C(c3ccccc3)c3ccc(Cl)cc3)CC2)c1 (stereo not drawn) | inactive | inactive | inactive | inactive | – | inactive | inactive | inactive | – | – | – | – | –
O=C(OCC(COC(=O)c1ccccc1)(COC(=O)c1ccccc1)COC(=O)c1ccccc1)c1ccccc1 | inactive | inactive | inactive | inactive | – | – | inactive | inactive | inactive | – | – | – | inactive
N=C1C=CC(=C(c2ccc(N)cc2)c2ccc(N)cc2)C=C1 | 21.7 µM (active) | 20 µM (active) | 34.4 µM (active) | 27.3 µM (active) | – | inactive | inactive | – | 3.44 µM (active) | – | – | – | –
CCOC(=O)/C=C(C)/C=C/C=C(C)/C=C/c1c(C)cc(OC)c(C)c1C | inactive | inactive | inactive | inactive | – | inactive | – | inactive | – | – | – | – | –
